Most compounds without a hit are left out; they make up all but 7.5% or so of the library.
FLuc counter: qHTS profiling assay for firefly luciferase inhibitor/activator using purifed enzyme and Km concentrations of substrates (counterscreen for miR-21 project). purified FLuc, Km substrates, luminescence inhibition. AID 588342, 2011. 360,000 compounds, 6.9% hits. Potency, µM (titrated, usually from 57.5 µM), for the others: at the top dose activity change, negative = inhibition, hits mostly inhibitors. Luciferin 4-monooxygenase (Photinus pyralis), P08659;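 note: plate controls were vehicle for no effect and reference inhibitor for full effect; nearly all actives have a fitted effect of over 55% in size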
Target sequence (P08659 whole entry, looked up): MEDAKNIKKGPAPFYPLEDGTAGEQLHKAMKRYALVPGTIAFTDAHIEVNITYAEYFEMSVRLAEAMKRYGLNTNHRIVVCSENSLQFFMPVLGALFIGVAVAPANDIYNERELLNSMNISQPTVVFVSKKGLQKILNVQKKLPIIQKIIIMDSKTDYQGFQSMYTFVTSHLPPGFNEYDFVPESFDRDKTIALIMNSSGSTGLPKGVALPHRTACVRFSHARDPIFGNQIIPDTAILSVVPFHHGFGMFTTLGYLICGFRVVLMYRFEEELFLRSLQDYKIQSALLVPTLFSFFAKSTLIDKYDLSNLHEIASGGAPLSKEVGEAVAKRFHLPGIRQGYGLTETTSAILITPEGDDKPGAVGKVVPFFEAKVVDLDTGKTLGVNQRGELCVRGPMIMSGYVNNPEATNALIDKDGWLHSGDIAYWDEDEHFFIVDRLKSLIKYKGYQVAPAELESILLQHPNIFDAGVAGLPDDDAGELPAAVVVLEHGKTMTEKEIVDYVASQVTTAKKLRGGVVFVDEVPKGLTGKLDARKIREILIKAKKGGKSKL
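Biochemical qHTS of compounds, final roughly 60 µM downward over six points, against 10 nM purified firefly luciferase using Km concentrations of substrates (10 uM D-luciferin, 10 uM ATP) in Tris acetate pH 7.5 buffer; luminescence output.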
SMN2 splice enh: qHTS Assay for Enhancers of SMN2 Splice Variant Expression; HEK293 SMN2-luciferase splicing reporter, luminescence, 30-36 h; Potency, µM (highest dose often 46.1 µM), without a hit: at the top dose activity change, positive = activation, actives largely listed as activators; 210,000 compounds, 2.8% hits; AID 1458, 2008; note: % of control where 0% means no effect; nearly all actives have a fitted effect of over 55% in size
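HEK293 cells carry an SMN2 minigene-luciferase reporter in which exon 7 inclusion puts luciferase in frame. Cells were seeded at 2000 cells/well, attached for 10-12 hours, then exposed to compounds for 30-36 hours at 37C before ONE-Glo luminescence.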
NPC1 prom act: qHTS Assay for NPC1 Promoter Activators | Huh7 NPC1 promoter luciferase reporter, 24 h | Potency, µM (top dose mostly 9.22 µM), for the others: at the top dose activation, usual class: activators | 320,000 compounds, 2.4% hits | AID 485313, 2010; note: % of control where 0% means no effect; nearly all actives have a fitted effect of over 60% in size
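Quantitative HTS used a cell-based reporter: Huh7 cells stably bearing the NPC1 promoter upstream of luciferase were treated with compounds for 24 h, and promoter activation was read as luminescence.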
Rab9 prom act: qHTS Assay for Rab9 Promoter Activators; Huh7 Rab9 promoter-luciferase reporter, luminescence, 24 h; Potency, µM (titrated, usually from 9.22 µM), inactives show at the highest dose activation, negative = inhibition, most hits filed as activators; 320,000 compounds, 2.8% hits; note: % of control where 0% means no effect; nearly all actives have a fitted effect of over 60% in size
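Luminescence from Amplite-detected luciferase (10 minutes, ambient) reports Rab9 promoter activation. Before that, stable Rab9-luciferase Huh7 cells (1500/well, reduced-serum OP-MEM I plus 10% FBS) were exposed to compound for 24 hours at 37C.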
KinaseGlo FLuc: Counterscreen for Luciferase (Kinase-Glo TM) Inhibition. Luciferin 4-monooxygenase (Photuris pensylvanica), Q27757. Kinase-Glo luciferase, ATP luminescence, 8 min. Potency, µM (highest dose often 38.3 µM), for inactives: top-dose activity change, negative = inhibition, hits mostly inhibitors. 200,000 compounds, 0.28% hits. AID 1379, 2008; note: % is set by controls: 0 for no effect and ±100 for the full control effect; nearly all actives have a fitted effect of over 60% in size
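Compound is pinned into ATP-containing buffer (10 uM ATP, imidazole pH 7.2, 7 mM MgCl2). Kinase-Glo luciferase reagent is then added. Light output is recorded following an 8-min room-temperature incubation.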
ELG1 genotoxic: qHTS screen for small molecules that induce genotoxicity in human embryonic kidney (HEK293T) cells expressing luciferase-tagged ELG1; Potency, µM (series often up to 46 µM), for inactives: top-dose activity change, positive = activation, usual class: activators; AID 504466, 2011; 330,000 compounds, 1.3% hits; HEK293T ELG1-luciferase reporter, luminescence, 16 h; note: % of control where 0% means no effect; nearly all actives have a fitted effect of over 60% in size
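Luminescence read-out: rising ELG1-luciferase signal, reflecting elevated ELG1 protein under genetic stress, flags genotoxic compounds. Cells were treated for 16 hr at 37 °C before ONE-Glo detection.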
Starred values were filed as active, the others as inactive; ? = inconclusive; . = no result given; [ ] = dose if it differs, or a comment. Calls come from the whole dose curve; as a rule, active = well fitted curve in the direction sought with a large enough effect; inconclusive = small, poorly fitted or top-dose-only effect, or another doubt; inactive = no such curve, though single readings can be large; an effect the other way counts as inactive or inconclusive. Potency is the fitted concentration of half-maximal effect.

SMILES	FLuc counter	SMN2 splice enh	NPC1 prom act	Rab9 prom act	KinaseGlo FLuc	ELG1 genotoxic
COc1ccc(-n2cnc3sccc3c2=O)cc1	3%	.	-4%	9%	.	2%
CN(CCOc1ccc(Cl)cc1)C(=O)CN1C(=O)NC2(CCCCC2)C1=O	2%	.	2%	-6%	.	-14%
CC(=O)c1ccccc1OCC(O)Cn1c(CO)nc2ccccc21 (centres undefined)	24µM*	6%	.	.	.	.
O=C(O)c1cccc(Cn2c(Cl)c(/C=N/NC(=O)c3ccccc3O)sc2=O)c1	19µM*	.	2%	4%	.	1%
Cc1cccc(C(=O)NCCc2ccccc2)c1	11µM*	.	1.4µM*	1.3µM*	.	4.6µM*
O=C(CNC(=O)c1ccccc1)NCC(=O)OCC(=O)c1ccc(F)cc1	2%	23%	-4%	-2%	-8%	1%
Cc1nn(C)c(C)c1/C=N/NC(=O)c1csc2ccccc12	17µM*	-3%	-2%	26%	3%	15%
Cc1ccc(C)c(Cn2c3ccccc3c3cnn(CC(=O)NC(C)CCc4ccccc4)c(=O)c32)c1 (centres undefined)	0%	12%	.	.	.	.
O=C(Nc1ccc(O)c(-c2nc3ccccc3s2)c1)C1=COCCO1	-16%	-17%	0%	-1%	0%	0%
Cc1ccc(OC(=O)c2ccc3snnc3c2)cc1	9.5µM*	-16%	3%	0%	-3%	3%
COc1ccc(NCc2ccc3c(c2)OCO3)cc1Cl	?	12%	17%	21%	2%	7%
COc1ccc(/C=N/N2CCOCC2)cc1COc1ccc(Cl)cc1	?	-1%	-1%	0%	-3%	0%
CCOC(=O)C1CCCN(C(=O)CN2C(=O)c3ccccc3C2=O)C1 (centres undefined)	0%	18%	-1%	18%	-8%	-6%
Cc1cccc(/C(N)=N/OC(=O)N2c3ccccc3Sc3ccccc32)c1	-16%	-6%	-2%	5%	5%	2%
O=C(Nc1ccccc1O)c1cc2cc(Br)ccc2oc1=O	?	.	3.5µM*	?	.	?
COc1cccc2oc3ccc(C#Cc4ccccn4)cc3c(=O)c12	1.1µM*	.	0.79µM*	1.8µM*	.	?
CC(C)(C)SCCNC(=O)/C=C/c1ccccc1	19µM*	.	?	?	.	?
CCCCC/C=C\C/C=C\C/C=C\CCCCCCC(=O)NCCCC(=O)O	.	12%	.	.	5%	.
CCOC(=O)c1sc(NC(=O)c2cncc(Br)c2)nc1C	2.1µM*	4.5µM*	-14%	17%	-3%	18µM*
Cc1cc(C(=O)Nc2ccc3c(c2)OCCO3)c2ccccc2n1	-3%	-18%	1%	2%	9%	8%
CCC1CCc2c(sc(NC(=O)c3cccnc3)c2C(N)=O)C1 (centres undefined)	?	19%	22%	?	-2%	?
CC(C)c1nc2cc3ccccc3cc2[nH]1	19µM*	-22%	13%	19%	-2%	3%
CCn1nc(C)c(/C=N/NC(=O)Cn2nccc2C)c1C	?	20%	27%	25%	-4%	?
Nc1nc(N)c(S(=O)(=O)c2ccccc2)c(Nc2ccccc2)n1	2%	4%	.	.	.	.
Cc1ccc(NC(=O)c2ccc3c(=O)n4c(nc3c2)CCCCC4)nc1	?	.	28%	?	.	-2%
SMILES	FLuc counter	SMN2 splice enh	NPC1 prom act	Rab9 prom act	KinaseGlo FLuc	ELG1 genotoxic
Cc1ccc([C@H]2C(C(=O)O)=CC[C@@H](c3ccc(C)cc3)N2S(=O)(=O)c2ccc(C)cc2)cc1	.	.	.	.	.	0%
O=C(Nc1ccc(OCc2ccccc2)cc1)Nc1ccccc1C(=O)NCCCN1CCOCC1	19µM*	.	1%	5%	.	6%
CCCC(=O)Nc1nc(-c2ccccc2)ns1	17µM*	?	?	?	-2%	25%
COc1ccc(NC(=O)c2ccc(-c3cccc(Cl)c3C)o2)cc1	?	10%	.	.	.	.
CC1CCc2c(sc(NC(=O)c3cccs3)c2C(=O)O)C1 (centres undefined)	6.7µM*	.	19%	26%[1.84 µM]	.	-5%
CCOC(=O)C1=CC2(CC)CCCN3CCc4c(n1c1ccccc41)C32 (centres undefined)	.	-2%	.	.	.	.
Cc1noc(N)c1C(=O)Nc1ccc(C(C)(C)C)cc1	3.4µM*	?	2.5µM*	3.2µM*	-26%	?
CCCc1cc(=O)[nH]c(SCC(=O)Nc2ccc(C)cc2)n1	-9%	8%	-1%	-1%	-1%	2%
CC(C)(C)C(=O)Nc1c2c(nn1-c1ccccc1)CSC2	0%	.	-3%	-5%	.	0%[9.26 µM]
CSCCC(NS(=O)(=O)c1ccc2c(c1)oc(=O)n2C)C(=O)NCc1ccc(F)cc1 (centres undefined)	-1%	-10%	.	.	.	.
CCc1ccc(Nc2nnc(SCC(=O)N(C)C3CCS(=O)(=O)C3)s2)cc1 (centres undefined)	0.43µM*	.	3.5µM*	?	.	?
c1ccc(SCc2nc3ccccc3[nH]2)nc1	21µM*	6%	?	?	-8%	?
CC(=O)Nc1c(C(=O)Nc2ccc3c(c2)OCO3)oc2ccccc12	11µM*	.	2.8µM*	2.5µM*	.	?
CCN(C[C@H]1N[C@@](C)(C(=O)OC)[C@H]2C(=O)N(C)C(=O)[C@@H]12)C(=O)COc1ccccc1	.	.	.	.	.	-3%
Cc1ccc(/C=C2\CCC(C3CCCC3)C2=O)cc1 (centres undefined)	0.48µM*	22µM*	3.2µM*	3.5µM*	-7%	9.2µM*
NC(=O)C1(N2CCCCC2)CCN(C(=O)Nc2ccc(F)cc2)CC1	-1%	-3%	.	.	.	.
O=C(/C=C/Nc1ccc(Br)cn1)c1cccc(OC(F)F)c1	2.7µM*	.	2.8µM*	2.2µM*	.	?
COc1cccc(/C=C/C(=O)c2ccc(NS(=O)(=O)c3ccc(C)cc3)cc2)c1	13µM*	-48%	-5%	-13%	-1%	0%
CCOc1ccc(C(=O)Nc2ccc(N3CCCC3)cc2)cc1	?	-7%	0%	0%	0%	4%
CC(C)(C)c1ccc(OCC(=O)N/N=C/c2ccsc2)cc1	11µM*	.	0%	-2%	.	0%
O=C1C2C3C=CC(C3)C2C(=O)N1c1ccc(-c2nc3ccccc3o2)cc1 (centres undefined)	2.7µM*	13µM*	1.4µM*	1.4µM*	-4%	1.8µM*
O=C(CSc1ccccc1C(=O)O)c1ccc(Cl)cc1	11µM*	.	4µM*	4µM*	.	?
O=C(c1cc(-c2ccc(F)cc2)on1)N1CCCc2ccccc21	11µM*	?	22%	?	0%	?
CCOC(=O)N1CCN(C(=O)CNC(=O)c2nn(-c3ccc(OC)cc3OC)c(=O)c3ccccc23)CC1	3.8µM*	.	15%	19%	.	?
Cc1cc(NCCCn2ccnc2)n2ncc(-c3ccc(Cl)cc3)c2n1	0.95µM*	4%	0.45µM*	0.56µM*	-1%	?
COC(=O)c1sccc1N/N=C/c1cccc(OC)c1O	0.95µM*	0.56µM*	3.5µM*	3.2µM*	10µM*	?
C=CCN(Cc1cccc(OC)c1OC)C(=O)Oc1ccccc1	3%	.	-2%	-7%	.	-4%
O=C(Nc1ccc(-c2ccc(N3CCCCC3)nn2)cc1)c1ccco1	4.8µM*	.	?	2.8µM*	.	?
